# Laboratory results published in PubChem BioAssay AID1159580 (chemical genetic matrix, 2015).
# The campaign covered roughly 5,500 compounds. About 2,000 (36%) were called active. About 18% were inconclusive and are not listed. This is one part of the list. Unmarked numbers belong to inactive results. Rule as the data show it: active = normalized growth mostly below about 0.91 (no sharp cut-off); inconclusive = no clear call, values can overlap the other calls; inactive = mostly above about 0.92.
# Experiment: chemical genetic growth profiling, strain panel (AID 1159580);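 also: tested at 20 µM; growth read once vehicle control cultures reached saturation at 30 °C; 1 = growth at the plate median or of vehicle wells; lower values mean less growth of the strain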
# Settings: growth OD
smiles,measurement,setting,value
Cc1cc(C(C)(C)C)c(O)c(C(C)(C)C)c1,normalized growth,"S. cerevisiae deletion strains, locus YJR075W, strain HOC1, active compounds read low",0.929
same,normalized growth,"S. cerevisiae deletion strains, locus YKL009W, strain mrt4, active compounds read low",1
same,normalized growth,"S. cerevisiae deletion strains, locus YKL068W, active compounds read low",0.978
same,normalized growth,"S. cerevisiae deletion strains, locus YKL085W, strain MDH1 (second series), active compounds read low",1
same,normalized growth,"S. cerevisiae deletion strains, locus YKL085W, strain MDH1, active compounds read low",1
same,normalized growth,"S. cerevisiae deletion strains, locus YKL160W, strain elf1, active compounds read low",1
same,normalized growth,"S. cerevisiae deletion strains, locus YKL190W, strain CNB1, active compounds read low",0.96
same,normalized growth,"S. cerevisiae deletion strains, locus YKR001C, strain vps1, active compounds read low",0.927
same,normalized growth,"S. cerevisiae deletion strains, locus YKR026C, strain gcn3, active compounds read low",0.978
same,normalized growth,"S. cerevisiae deletion strains, locus YKR091W, strain srl3, active compounds read low",0.986
same,normalized growth,"S. cerevisiae deletion strains, locus YLL001W, strain dnm1, active compounds read low",0.99
same,normalized growth,"S. cerevisiae deletion strains, locus YLL026W, active compounds read low",0.954
same,normalized growth,"S. cerevisiae deletion strains, locus YLL041C, strain sdh2, active compounds read low",0.978
same,normalized growth,"S. cerevisiae deletion strains, locus YLR027C, strain aat2, active compounds read low",0.932
same,normalized growth,"S. cerevisiae deletion strains, locus YLR039C, strain RIC1, active compounds read low",0.861
same,normalized growth,"S. cerevisiae deletion strains, locus YLR058C, strain SHM2, active compounds read low",0.964
same,normalized growth,"S. cerevisiae deletion strains, locus YLR102C, strain apc9, active compounds read low",0.989
same,normalized growth,"S. cerevisiae deletion strains, locus YLR113W, strain HOG1, active compounds read low",0.85 (active)
same,normalized growth,"S. cerevisiae deletion strains, locus YLR221C, strain rsa3, active compounds read low",0.853 (active)
same,normalized growth,"S. cerevisiae deletion strains, locus YLR258W, strain gsy2, active compounds read low",0.997
same,normalized growth,"S. cerevisiae deletion strains, locus YLR262C, strain YPT6 (second series), active compounds read low",0.956
same,normalized growth,"S. cerevisiae deletion strains, locus YLR262C, strain YPT6, active compounds read low",0.85
same,normalized growth,"S. cerevisiae deletion strains, locus YLR268W, strain sec22, active compounds read low",0.944
same,normalized growth,"S. cerevisiae deletion strains, locus YLR320W, strain mms22, active compounds read low",0.904
same,normalized growth,"S. cerevisiae deletion strains, locus YLR330W, strain CHS5, active compounds read low",0.99
same,normalized growth,"S. cerevisiae deletion strains, locus YLR342W, strain FKS1 (second series), active compounds read low",1.09
same,normalized growth,"S. cerevisiae deletion strains, locus YLR342W, strain FKS1, active compounds read low",0.975
same,normalized growth,"S. cerevisiae deletion strains, locus YLR357W, strain rsc2, active compounds read low",0.966
same,normalized growth,"S. cerevisiae deletion strains, locus YLR370C, strain arc18, active compounds read low",0.986
same,normalized growth,"S. cerevisiae deletion strains, locus YLR371W, strain rom2, active compounds read low",1.01
same,normalized growth,"S. cerevisiae deletion strains, locus YLR384C, strain iki3, active compounds read low",0.971
same,normalized growth,"S. cerevisiae deletion strains, locus YLR418C, strain cdc73, active compounds read low",0.855
same,normalized growth,"S. cerevisiae deletion strains, locus YML016C, strain PPZ1, active compounds read low",0.997
same,normalized growth,"S. cerevisiae deletion strains, locus YML032C, strain rad52, active compounds read low",0.973
same,normalized growth,"S. cerevisiae deletion strains, locus YML120C, strain ndi1, active compounds read low",0.938
same,normalized growth,"S. cerevisiae deletion strains, locus YML124C, strain tub3, active compounds read low",0.995
same,normalized growth,"S. cerevisiae deletion strains, locus YMR058W, strain fet3, active compounds read low",0.968
same,normalized growth,"S. cerevisiae deletion strains, locus YMR078C, strain ctf18, active compounds read low",0.995
same,normalized growth,"S. cerevisiae deletion strains, locus YMR125W, strain sto1, active compounds read low",0.989
same,normalized growth,"S. cerevisiae deletion strains, locus YMR129W, active compounds read low",1
same,normalized growth,"S. cerevisiae deletion strains, locus YMR205C, strain PFK2, active compounds read low",0.998
same,normalized growth,"S. cerevisiae deletion strains, locus YMR223W, strain ubp8, active compounds read low",0.958
same,normalized growth,"S. cerevisiae deletion strains, locus YMR231W, strain pep5, active compounds read low",0.989
same,normalized growth,"S. cerevisiae deletion strains, locus YMR263W, strain SAP30, active compounds read low",0.898
same,normalized growth,"S. cerevisiae deletion strains, locus YMR307W, strain GAS1, active compounds read low",0.901
same,normalized growth,"S. cerevisiae deletion strains, locus YNL067W, strain RPL9B, active compounds read low",0.926
same,normalized growth,"S. cerevisiae deletion strains, locus YNL071W, strain lat1, active compounds read low",0.997
same,normalized growth,"S. cerevisiae deletion strains, locus YNL128W, strain TEP1, active compounds read low",0.874
same,normalized growth,"S. cerevisiae deletion strains, locus YNL153C, strain GIM3, active compounds read low",0.917
same,normalized growth,"S. cerevisiae deletion strains, locus YNL183C, strain NPR1, active compounds read low",0.938
same,normalized growth,"S. cerevisiae deletion strains, locus YNL209W, strain ssb2, active compounds read low",0.993
same,normalized growth,"S. cerevisiae deletion strains, locus YNL233W, strain BNI4, active compounds read low",0.844 (active)
same,normalized growth,"S. cerevisiae deletion strains, locus YNL248C, strain rpa49, active compounds read low",0.904
same,normalized growth,"S. cerevisiae deletion strains, locus YNL250W, strain rad50, active compounds read low",0.993
same,normalized growth,"S. cerevisiae deletion strains, locus YNL271C, strain bni1, active compounds read low",1
same,normalized growth,"S. cerevisiae deletion strains, locus YNL298W, strain CLA4, active compounds read low",0.962
same,normalized growth,"S. cerevisiae deletion strains, locus YNL307C, strain MCK1, active compounds read low",0.98
same,normalized growth,"S. cerevisiae deletion strains, locus YNL322C, strain KRE1 (second series), active compounds read low",1.01
same,normalized growth,"S. cerevisiae deletion strains, locus YNL322C, strain KRE1, active compounds read low",0.975
same,normalized growth,"S. cerevisiae deletion strains, locus YNR049C, strain mso1, active compounds read low",0.982
same,normalized growth,"S. cerevisiae deletion strains, locus YNR052C, strain pop2, active compounds read low",1
same,normalized growth,"S. cerevisiae deletion strains, locus YOL006C, strain TOP1, active compounds read low",0.888
same,normalized growth,"S. cerevisiae deletion strains, locus YOL012C, strain htz1",2.14 [resistant] (active)
same,normalized growth,"S. cerevisiae deletion strains, locus YOL147C, strain pex11, active compounds read low",0.996
same,normalized growth,"S. cerevisiae deletion strains, locus YOR001W, strain rrp6, active compounds read low",0.916
same,normalized growth,"S. cerevisiae deletion strains, locus YOR061W, strain CKA2, active compounds read low",0.966
same,normalized growth,"S. cerevisiae deletion strains, locus YOR069W, strain VPS5, active compounds read low",0.997
same,normalized growth,"S. cerevisiae deletion strains, locus YOR070C, strain gyp1, active compounds read low",0.957
same,normalized growth,"S. cerevisiae deletion strains, locus YOR080W, strain dia2, active compounds read low",0.99
same,normalized growth,"S. cerevisiae deletion strains, locus YOR083W, strain WHI5, active compounds read low",0.986
same,normalized growth,"S. cerevisiae deletion strains, locus YOR106W, strain vam3, active compounds read low",0.966
same,normalized growth,"S. cerevisiae deletion strains, locus YOR136W, strain idh2, active compounds read low",0.974
same,normalized growth,"S. cerevisiae deletion strains, locus YOR144C, strain elg1, active compounds read low",0.987
same,normalized growth,"S. cerevisiae deletion strains, locus YOR184W, strain ser1, active compounds read low",1.01
same,normalized growth,"S. cerevisiae deletion strains, locus YOR231W, strain MKK1, active compounds read low",0.916
same,normalized growth,"S. cerevisiae deletion strains, locus YOR265W, strain rbl2, active compounds read low",0.992
same,normalized growth,"S. cerevisiae deletion strains, locus YOR270C, strain vph1, active compounds read low",0.84
same,normalized growth,"S. cerevisiae deletion strains, locus YOR290C, strain snf2, active compounds read low",0.954
same,normalized growth,"S. cerevisiae deletion strains, locus YOR316C, strain cot1, active compounds read low",0.992
same,normalized growth,"S. cerevisiae deletion strains, locus YPL051W, strain arl3, active compounds read low",0.954
same,normalized growth,"S. cerevisiae deletion strains, locus YPL055C, strain LGE1, active compounds read low",0.798
same,normalized growth,"S. cerevisiae deletion strains, locus YPL078C, strain atp4, active compounds read low",0.99
same,normalized growth,"S. cerevisiae deletion strains, locus YPL106C, strain sse1, active compounds read low",0.917
same,normalized growth,"S. cerevisiae deletion strains, locus YPL240C, strain hsp82, active compounds read low",0.985
same,normalized growth,"S. cerevisiae deletion strains, locus YPL241C, strain CIN2, active compounds read low",0.98
same,normalized growth,"S. cerevisiae deletion strains, locus YPL256C, strain CLN2, active compounds read low",0.922
same,normalized growth,"S. cerevisiae deletion strains, locus YPR119W, strain clb2, active compounds read low",0.995
same,normalized growth,"S. cerevisiae deletion strains, locus YPR141C, strain kar3, active compounds read low",0.97
same,normalized growth,"S. cerevisiae deletion strains, locus YPR163C, strain tif3, active compounds read low",0.981
same,normalized growth,"S. cerevisiae deletion strains, locus YPR167C, strain met16, active compounds read low",0.985
same,normalized growth,"S. cerevisiae deletion strains, strain wtn01, active compounds read low",0.938
same,normalized growth,"S. cerevisiae strains, strain wild type, active compounds read low",0.933
